# PLK1 PBD block = blocks phosphopeptide binding to human PLK1 polo-box domain; P53350; Plk1 PBD binding of FITC phosphopeptide, fluorescence polarization; Potency, µM, for inactives: max response, negative = inhibition, most hits filed as inhibitors; actives 2.8% (n = 360,000); note: potency is the fitted concentration of half-maximal effect; series mostly up to about 57 µM; % is set by controls: 0 for no effect and ±100 for the full control effect; nearly all actives have a fitted effect of over 65% in size
# KCNH2 WT inh = KCNH2 (human, wildtype) channel inhibition. Q12809. U2OS, BacMam KCNH2, thallium flux FluxOr; stronger effect = lower value. activity change, % at 1.84 µM. actives 0.37% (n = 340,000). AID 720551;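 active = maximum activity change below -70%; inconclusive = maximum activity change between -70% and -50%; inactive = maximum activity change above -50%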; note: % is set by controls: 0 for no effect and ±100 for the full control effect
#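 U2OS cells were transduced with wild-type KCNH2 virus (2.03 x 10^8 / mL) for 4 h at room temperature, then cultured overnight at 37 C. Thallium flux was read with FluxOr dye. Rate constants were normalized to DMSO controls.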
# MBNL1-CUG inh = inhibitors of human MBNL1 binding to CUG repeat RNA; actives 0.036% (n = 280,000); Potency, µM (titrated, usually from 57.5 µM), without a hit: top-dose activity change, negative = inhibition, most hits filed as inhibitors; TR-FRET MBNL1-His/biotin-(CUG)12 binding, 665/545 ratio; Q9NR56; active = well fitted inhibition curve with a large enough effect in the signal ratio, with a control signal flat, not every such curve was filed as active; inconclusive = small, poorly fitted or top-dose-only effect, or effect the other way, or a change in a side signal; inactive = no such curve, though single readings can be large or run the other way; the % refers to the signal ratio; note: potency is the fitted concentration of half-maximal effect; % is set by controls: 0 for no effect and ±100 for the full control effect
#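 Compound titration spanned 92 nM–58 uM against the MBNL1-His/biotin-(CUG)12 complex. After 60 min at room temperature with 5 nM streptavidin-XL665 and 0.055 ng/ul terbium anti-His, ratiometric 665/545 nm emission (Ex 340 nm) normalized to controls.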
# VDR inhibitor = vitamin D3 receptor (human) inhibition; Potency, µM, for inactives: max response, negative = inhibition, actives largely listed as inhibitors; VDR-SRC2-3 peptide fluorescence polarization, 2 h; P11473; actives 0.93% (n = 400,000); note: potency is the fitted concentration of half-maximal effect; % is set by controls: 0 for no effect and ±100 for the full control effect
#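 After 23 nl compound addition and a short centrifugation, plates sat for 2 hours at ambient temperature; polarization of fluorescence then indicated loss of VDR binding to peptide SRC2-3.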
# KCNH2 3.1 block = inhibitors of human KCNH2 3.1 potassium channel isoform; U2OS KCNH2 3.1, thallium flux FluxOr; stronger effect = lower value; activity change, % (tested at about 1.8 µM); actives 0.95% (n = 340,000); AID 720553;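 active = maximum activity change below -70%; inconclusive = maximum activity change from -70% to -50%; inactive = maximum activity change above -50%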;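 note: thallium influx rate constant from kinetic fluorescence after stimulation buffer; % is set by controls: 0 for no effect and ±100 for the full control effect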
#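 We transduce U2OS cells with the mutant 3.1 virus, culture them overnight, load FluxOr with Red40 quencher for 45 min, then add stimulation buffer and read kinetically for 2 min to derive a normalized rate constant.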
# CBFb RUNX1 block = inhibitors of human CBF-beta and RUNX1 interaction; AlphaScreen CBFb-His/RUNX1-biotin binding, biochemical; Potency, µM (highest dose often 59.8 µM), inactives show at the top dose activity, negative = inhibition, actives largely listed as inhibitors; 230,000 tested, under 10 active; Q01196+Q13951; note: % of control where 0% means no effect
# Target sequence (Q01196 whole entry, looked up): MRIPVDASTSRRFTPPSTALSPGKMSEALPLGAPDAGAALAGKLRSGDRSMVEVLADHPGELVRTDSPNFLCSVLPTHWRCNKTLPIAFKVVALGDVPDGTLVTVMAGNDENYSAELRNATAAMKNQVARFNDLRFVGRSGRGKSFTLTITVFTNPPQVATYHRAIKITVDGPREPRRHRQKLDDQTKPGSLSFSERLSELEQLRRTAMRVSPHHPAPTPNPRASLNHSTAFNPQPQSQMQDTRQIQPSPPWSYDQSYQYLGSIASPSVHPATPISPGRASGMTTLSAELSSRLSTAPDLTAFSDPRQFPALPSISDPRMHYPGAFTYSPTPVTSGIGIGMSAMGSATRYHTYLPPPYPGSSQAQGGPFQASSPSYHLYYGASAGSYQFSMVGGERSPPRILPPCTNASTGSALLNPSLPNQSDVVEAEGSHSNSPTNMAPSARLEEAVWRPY
# Target sequence (Q13951 whole entry, looked up): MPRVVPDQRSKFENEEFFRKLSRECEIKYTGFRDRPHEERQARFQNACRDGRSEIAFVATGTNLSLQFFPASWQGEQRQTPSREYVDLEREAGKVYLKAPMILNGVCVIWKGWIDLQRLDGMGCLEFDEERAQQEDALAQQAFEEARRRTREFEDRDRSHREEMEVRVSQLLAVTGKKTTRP
#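 Bead-based AlphaScreen assay; binding partners His-tagged CBF-beta and biotinylated RUNX1 at 30 nM each. Compound exposure 15 min after a 20-min protein preincubation; bead step 90 min; all steps at room temperature.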
# USP1 UbRho = USP1-UAF1 deubiquitinase inhibition validated; shares compounds with VDR inhibitor; Ub-Rhodamine cleavage, fluorescence kinetic read; Potency, µM (top dose mostly 56.8 µM), for inactives: at the top dose activity change, negative = inhibition, hits mostly inhibitors; actives 50% (n = 50); AID 540327
# VDR confirm = inhibits human vitamin D receptor, primary hit validation; VDR-coactivator inhibition assay, qHTS confirmation; shares compounds with VDR inhibitor; AID 602199; Potency, µM, most hits filed as inhibitors; actives 89% (n = 840); note: potency is the fitted concentration of half-maximal effect
# VDR FP fluor = VDR (human) coactivator binding inhibition, fluorescein polarization. shares compounds with VDR inhibitor. VDR-coactivator binding, fluorescein fluorescence polarization. Potency, µM (series often up to 57.1 µM), for inactives: at the highest dose activity change, negative = inhibition, hits mostly inhibitors. actives 48% (n = 840); note: potency is the fitted concentration of half-maximal effect
# VDR bla reporter = inhibits human VDR in beta-lactamase reporter cells | shares compounds with VDR inhibitor | VDR beta-lactamase reporter cells, FRET ratio; cells co-treated with VDR agonist LG190178 | Potency, µM (doses to about 46.1 µM), without a hit: top-dose activity change, negative = inhibition, most hits filed as inhibitors | actives 23% (n = 840) | AID 602202; note: potency is the fitted concentration of half-maximal effect; % is set by controls: 0 for no effect and ±100 for the full control effect
# VDR viability = cytotoxic in counter-screen for VDR inhibitors. shares compounds with VDR inhibitor. cytotoxicity counter-screen, cell viability, qHTS. Potency, µM (highest dose often 48.3 µM), for the others: at the top dose activity change, negative = cytotoxicity, usual class: cytotoxic. actives 18% (n = 840). AID 602204;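 note: potency is the fitted concentration of half-maximal effect; plate controls were DMSO for no effect and high-concentration cycloheximide for full effect; nearly all actives have a fitted effect of over 75% in size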
# Starred values were filed as active, the others as inactive; ? = inconclusive; · = no result given; [ ] = remark or other dose. The list is not random: actives were taken first. Their share in the collection is about 3.8%. Unless noted, calls come from the whole dose curve; as a rule, active = well fitted curve in the direction sought with a large enough effect; inconclusive = small, poorly fitted or top-dose-only effect, or another doubt; inactive = no such curve, though single readings can be large; an effect the other way counts as inactive or inconclusive.
SMILES,PLK1 PBD block,KCNH2 WT inh,MBNL1-CUG inh,VDR inhibitor,KCNH2 3.1 block,CBFb RUNX1 block,VDR confirm,VDR FP fluor,VDR bla reporter,VDR viability,others
NC(Cc1cc(O)c(O)cc1O)C(=O)O (stereo unspecified),·,·,·,45µM*,·,·,·,·,·,·,USP1 UbRho=12µM*
C[C@]12CCC3C(CC[C@H]4C[C@@H](O)CC[C@]34C)[C@H]1CC[C@H]2O (stereo partly specified),-3%,-2,·,-10%,-6,·,·,·,·,·,
O=C1NC(=O)N(CCC2=CCCCC2)C(=O)/C1=C\c1cccs1,1.1µM*,-18,-7%,45µM*,·,-1%,8.4*,?,4%,-28%,
N#CC(C#N)=NNc1ccc(-n2ccc(C(F)(F)F)n2)cc1,?,-5,6%,20µM*,0,?,3*,?,?,?,
COC(=O)CCC(=O)Nc1sc(Cc2ccccc2)c(C)c1C(N)=O,2.4µM*,3,-11%,20µM*,·,-7%,?,?,-2%,19%,
C=CC[C@]1(O)CC[C@H]2[C@@H]3CCC4=CC(=O)CCC4=C3C=C[C@@]21C,·,·,·,?,·,11%,·,·,·,·,
NC(N)=Nc1ccc2[nH]c3c(c2c1)C[C@@]1(O)[C@H]2Cc4ccc(O)c5c4[C@@]1(CCN2CC1CC1)[C@H]3O5,0.95µM*,3,·,35µM*,-10,4%,·,·,·,·,USP1 UbRho=?
CCOP(=S)(OCC)OCCSCC,·,·,·,-12%,·,3%,·,·,·,·,
C=CCOC(C)=O,·,·,·,·,·,-24%[21.7 µM],·,·,·,·,
O=c1nc(/C=C/c2ccc(Cl)cc2Cl)cc(C(F)(F)F)[nH]1,27µM*,-6,?,10µM*,7,·,7.5*,3.2µM*,?,37%,
COc1ccc(OC)c(-n2c(O)c(/C=C3\C(C)=Nc4ccccc43)c(=O)[nH]c2=O)c1,?,3,-4%,-1%,6,-3%,·,·,·,·,
C=C1C2C[C@]3(C4CC5[C@@]6(C)CC[C@H](O)[C@@]5(C3CC2=O)C4[N+]([O-])(CC)C6)[C@@H]1O (stereo partly specified),·,·,·,3%,·,-10%,·,·,·,·,
O=C1NC(=O)N(CCc2ccc(F)cc2)C(=O)/C1=C/c1cccs1,1.1µM*,-35,-6%,18µM*,-10,-5%,9.5*,?,19%,7%,
CCN(CC)c1ccc(/C=C2/C(=O)NC(=O)N(Cc3ccco3)C2=O)cc1,?,-14,21%,?,-31,?,·,·,·,·,
COc1ccc2[nH]cc(C3=CCNCC3)c2c1,·,·,·,-1%,·,11%,·,·,·,·,USP1 UbRho=53µM*
COc1ccc(/C=C2/C(=O)NC(=S)N(C3CC3)C2=O)cc1CN1C(=O)c2ccccc2C1=O,2.7µM*,36,23%,45µM*,-3,0%,11*,7.9µM*,28%,?,
NC(=O)Cn1cc(C=C2C(=O)NC(=O)NC2=O)c2ccccc21,?,-1,-2%,-11%,18,·,·,·,·,·,
CCCc1cc2c(n1Cc1ccco1)C(C)C1CN(C(=O)c3ccccc3)C(C)(C(=O)OC)C21 (stereo unspecified),·,·,·,·,·,14%,·,·,·,·,
COc1cc2c(c3oc4cccc(O)c4c(=O)c13)C1C=CO[C@@H]1O2 (stereo partly specified),·,·,·,0%,·,2%,·,·,·,·,
COC(=O)C1=Nc2ccccc2/C1=C\c1c(O)n(-c2ccc(Br)cc2)c(=O)[nH]c1=O,1.7µM*,10,·,79µM*,-8,18%,21*,?,30%,-9%,
CCOc1ccc(N2C(=O)NC(=O)/C(=C\c3cc(OC)c(OC)cc3[N+](=O)[O-])C2=O)cc1,32%,13,?,32µM*,-8,2%,17*,13µM*,26%,6%,
O=C1NC(=O)N(c2ccccc2)C(=O)/C1=C\c1ccccc1[N+](=O)[O-],?,-1,6%,45µM*,13,-2%,21*,28µM*,24%,6%,
Cc1ncc(CN2CCCC(C(=O)c3cccc(Cl)c3)C2)s1 (stereo unspecified),-5%,·,-8%,-7%,1,4%,·,·,·,·,
O=C(/C=C/c1ccccc1)c1c(O)n(CCc2ccccc2)c(=O)[nH]c1=O,-9%,2,·,?,4,-10%,2*,?,18µM*,22%,
CCOC(=O)C1CCN(/C=C2/C(=O)NC(=O)N(c3ccc(OCC)cc3)C2=O)CC1,-13%,-3,-5%,3%,11,3%,·,·,·,·,
SMILES,PLK1 PBD block,KCNH2 WT inh,MBNL1-CUG inh,VDR inhibitor,KCNH2 3.1 block,CBFb RUNX1 block,VDR confirm,VDR FP fluor,VDR bla reporter,VDR viability,others
C#CCO,·,·,·,·,·,5%[21.7 µM],·,·,·,·,
O=C1NC(=O)C(=Cc2ccccc2OCCOc2ccc([N+](=O)[O-])cc2)C(=O)N1,6µM*,-21,·,45µM*,0,-1%,27*,10µM*,20%,?,
C[C@]12CCC3C(CC[C@H]4C[C@@H](O)CC[C@]34C)[C@@H]1CCC2=O (stereo partly specified),·,·,·,-15%,·,-5%[21.7 µM],·,·,·,·,
Cc1ccccc1N1C(=O)NC(=O)/C(=C\c2ccc3c(c2)CCCN3Cc2ccccc2)C1=O,?,0,9%,40µM*,0,7%,12*,200%,38%,12%,
COc1ccc(CCN)cc1O,0%,5,·,-9%,1,-19%,·,·,·,·,
CN1CC[C@]2(C)c3cc(O)ccc3N(C)[C@@H]12,·,·,·,?,·,0%[21.7 µM],·,·,·,·,USP1 UbRho=?

# From PubChem
